A number with no mark means an inactive call. Results filed as inconclusive are left out. The source made the active and inactive calls. Unless noted, the call rests on the fitted dose curve; in most records, active means well fitted curve in either direction with a large enough effect (not every such curve was filed as active); inconclusive means small, poorly fitted or top-dose-only effect, or another doubt; inactive means flat fitted curve, though single readings scatter. Bounds are passed on as bounds.

In test [1] the target is Lysosomal acid glucosylceramidase (Homo sapiens) (UniProt P04062). The test is described as follows: Glucocerebrosidase-p2 (AID 348; in the data active means potency below about 10 µM; further: potency means the concentration at half of the fitted maximal effect). As to conditions: purified GBA, blue fluorogenic substrate, 40 min. The method in brief: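 Normal human glucocerebrosidase (0.2 nM) with blue fluorogenic substrate (80 uM final) in citrate/phosphate pH 5.9 with 10mM sodium taurocholate, 0.01% tween-20; 40 min RT, NaOH/glycine stop; fluorescence Ex 365/Em 440; AC50 from a titration from 0.6 nM upwards.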

The nature of test [2]: AP1 Signaling Pathway (AID 357).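 Further: ME-180 reporter cells stimulated with EGF at its EC50 level; on the % scale 0 is the no-effect control and ±100 the full control effect.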 As to conditions: ME-180 AP-1-bla reporter, EGF-induced, beta-lactamase ratio, 5 h; at 7.69 µM (top of the series) unless noted. Put shortly: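 AP-1-bla ME-180 cells, Opti-MEM + 0.5% dialyzed FBS, plated overnight 37 °C. Cpd titration + EC50 EGF, 5 h 37 °C. CCF4 2.5 h RT; ex 405, em 460/530 ratio → %activity, AC50.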
In test [3] the target is Cytochrome P450 1A2 (Homo sapiens) (UniProt P05177). Kind of test: p450-cyp1a2 (AID 410; calls by dose curve; further: potency means the concentration at half of the fitted maximal effect;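 on activity change, negative = inhibition: -100% = full effect of reference inhibitor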). As to conditions: recombinant CYP1A2, luciferin-ME demethylation, luminescence; series mostly up to 11.4 µM. The method in brief: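 Read-out is luminescence from luciferin produced by CYP1A2 demethylation of Luciferin-ME (100uM, at Km). Detection reagent stopped the 60 min NADPH-dependent reaction; signals were normalized to 57 uM furafylline.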

For test [4], the target named is Glucocorticoid receptor (Homo sapiens) (UniProt P04150). The test is described as follows: GR-GFP Redistribution (AID 450;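 active means compounds whose dose series gives a full or clear partial fitted curve of increased nuclear translocation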; further: potency means the concentration at half of the fitted maximal effect). As to conditions: U2OS GR-GFP nuclear translocation, laser cytometry, 2 h.
For test [5] the target is unchanged. Kind of test: GR-EFC Redistribution (AID 451; calls by dose curve; further: potency means the concentration at half of the fitted maximal effect). As to conditions: CHO-K1 GR-EFC translocation, beta-gal luminescence, 2 h. The method in brief:
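CHO-K1 cells stably expressing nuclear-localized β-gal enzyme acceptor and GR fused C-terminally to the enzyme donor fragment; ligand-driven nuclear translocation restores β-gal by complementation. Compounds titrated up to 46 uM final, 2 h at 37 °C; luminescence read.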

Test [6] concerns the target Mitogen-activated protein kinase 10 (Mus musculus) (UniProt Q61831). The test is described as follows: JNK3 AlphaScreen Assay (AID 530).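 Further: kinase came from lysate of stimulated human HepG2 cells; signal reports phosphorylation of biotinylated GST-cJun 1-79 at Ser73 with 10 µM ATP; on the % scale 0 is the no-effect control and ±100 the full control effect.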 As to conditions: JNK3 lysate, c-Jun phosphorylation; series mostly up to 11.4 µM. Put shortly:
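Biotinylated GST-cJun(1-79) served as substrate for JNK3 in HepG2 lysates stimulated with IL-1beta and TNF-alpha. ATP was 10 uM final, pH 7.6. Ser73 phosphorylation was quantified by AlphaScreen (680 nm excitation).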

In test [7] the target is 3',5'-cyclic-AMP phosphodiesterase 4B (Homo sapiens) (UniProt Q07343). Kind of test: qHTS Assay for Inhibitors of PDE-IV (AID 607; active means well fitted activation curve with a large enough effect in the main read-out, with a control signal flat, not every such curve was filed as active; further: % of control where 0% means no effect). As to conditions: HEK293 ACTOne CNG channel cells, membrane potential fluorescence; series mostly up to 22.9 µM. Put shortly: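 The readout is membrane depolarisation from a cAMP-sensing CNG channel, detected with a potential dye at ex 535/em 590. Cells were HEK293-derived (endogenous PDE-IV) at 1000 cells/well, titrated up to 22.9 uM final.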
(Quantitative high-throughput screening tests each substance at several concentrations.)

The target of test [8] is Cytochrome P450 3A4 (Homo sapiens) (UniProt P08684). Kind of test: qHTS Assay for Activators of Cytochrome P450 3A4 (AID 885; active means well fitted curve in the direction sought with a large enough effect; an effect the other way counts as inactive or inconclusive; further: nearly all actives have a fitted effect of over 65% in size). As to conditions: recombinant CYP3A4, Luciferin-PPXE luminescence, 60 min; series mostly up to 11.4 µM. Put shortly:
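Activators are scored by enhanced luminescence from CYP3A4 conversion of luciferin-PPXE (25uM, equal to KM) to luciferin, after 60 min at RT with an NADPH-regenerating system.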

Test [9] has as its target Cytochrome P450 2D6 (Homo sapiens) (UniProt P10635). The test is described as follows: qHTS Assay for Inhibitors and Substrates of Cytochrome P450 2D6 (AID 891; active means well fitted curve in the direction sought with a large enough effect; an effect the other way counts as inactive or inconclusive; further: nearly all actives have a fitted effect of over 60% in size; further: potency means the concentration at half of the fitted maximal effect). As to conditions: recombinant CYP2D6, luciferin-ME EGE luminescence; series mostly up to 11.4 µM. Put shortly: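 Luminescent read-out of luciferin formed by 5 nM human CYP2D6 demethylating 30 uM Luciferin-ME EGE (Km level) over 60 min at room temperature after NADPH regeneration addition. Data normalized to full inhibition by 1.43 uM quinidine.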

Test [10] in a line: Stat Signaling Pathway (AID 446).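 Further: ME-180 cervical cancer cells given 40 pM IL-6 alongside compound; SIE-controlled beta-lactamase reporter measured as 460/530 nm FRET emission ratio; on the % scale 0 is the no-effect control and ±100 the full control effect.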 As to conditions: ME-180 (cervical carcinoma) SIE beta-lactamase reporter, IL-6 stimulated, 5 h; at 7.69 µM (top of the series) unless noted. Put shortly:
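Emission at 460 and 530 nm (excitation 405 nm) reports SIE-controlled beta-lactamase in ME-180 cells. Cells received compound with 40 pM IL-6 for 5 hrs at 37 C; data scaled between 300 pM IL-6 and 125 nM JAK-inhibitor controls.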

Test [11] deals with Cytochrome P450 2C9 (Homo sapiens) (UniProt P11712). Kind of test: qHTS Assay for Inhibitors and Substrates of Cytochrome P450 2C9 (AID 883; active means well fitted curve in the direction sought with a large enough effect; an effect the other way counts as inactive or inconclusive; further: potency means the concentration at half of the fitted maximal effect; nearly all actives have a fitted effect of over 60% in size). As to conditions: recombinant CYP2C9, luciferin-H luminescence, 60 min; series mostly up to 11.4 µM. The method in brief:
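Human CYP2C9 (10nM) hydroxylated Luciferin-H (100uM, at its KM) to luciferin in 25mM KPO4. Compound was preincubated 10 min at 37C, then NADPH regeneration started a 60 min reaction at 37C. Luminescence was read after detection reagent, normalized to 57uM sulphaphenazole.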

Test [12] has as its target Cytochrome P450 3A4 (Homo sapiens) (UniProt P08684). Kind of test: qHTS Assay for Inhibitors and Substrates of Cytochrome P450 3A4 (AID 884; active means well fitted curve in the direction sought with a large enough effect; an effect the other way counts as inactive or inconclusive; further: nearly all actives have a fitted effect of over 50% in size; further: potency means the concentration at half of the fitted maximal effect; on activity change, negative = inhibition: on the % scale 0 is the no-effect control and ±100 the full control effect). As to conditions: recombinant CYP3A4, Luciferin-PPXE luminescence; series mostly up to 57.1 µM. Put shortly: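 Luminescent readout of luciferin produced by CYP3A4 (20 nM) dealkylation of Luciferin-PPXE, 25 uM (its KM). NADPH-driven reaction ran 60 min at RT after 10 min compound preincubation; data scaled to 57 uM ketoconazole as 100% inhibition.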

In test [13] the target is Cytochrome P450 2C19 (Homo sapiens) (UniProt P33261). Kind of test: qHTS Assay for Inhibitors and Substrates of Cytochrome P450 2C19 (AID 899; active means well fitted curve in the direction sought with a large enough effect; an effect the other way counts as inactive or inconclusive; further: nearly all actives have a fitted effect of over 60% in size; further: potency means the concentration at half of the fitted maximal effect). As to conditions: recombinant CYP2C19, luciferin-H EGE luminescence; series mostly up to 11.4 µM. Put shortly: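 Human CYP2C19 (5nM) with Luciferin-H EGE at 10uM (its KM) in 50mM KPO4 was preincubated with compound for 10 min at 37C. NADPH regeneration started a 60 min 37C reaction. Luciferin was read by luminescence, normalized to 57uM ketoconazole.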
Chain of Cytochrome P450 2C19 (Homo sapiens) (P33261 whole entry, looked up): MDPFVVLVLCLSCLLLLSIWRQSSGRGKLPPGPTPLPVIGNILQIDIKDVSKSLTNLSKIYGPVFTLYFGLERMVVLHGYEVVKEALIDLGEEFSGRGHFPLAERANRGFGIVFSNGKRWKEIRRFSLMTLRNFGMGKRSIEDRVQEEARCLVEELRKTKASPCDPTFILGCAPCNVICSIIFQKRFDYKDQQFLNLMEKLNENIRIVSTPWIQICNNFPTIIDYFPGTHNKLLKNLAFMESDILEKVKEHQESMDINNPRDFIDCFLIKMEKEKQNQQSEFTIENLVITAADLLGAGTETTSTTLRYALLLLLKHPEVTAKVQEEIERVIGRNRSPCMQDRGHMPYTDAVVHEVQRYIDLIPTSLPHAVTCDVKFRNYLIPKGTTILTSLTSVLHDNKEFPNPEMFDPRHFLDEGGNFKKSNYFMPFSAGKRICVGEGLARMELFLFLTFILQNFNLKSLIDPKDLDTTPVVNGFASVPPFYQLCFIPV

Chain of 3',5'-cyclic-AMP phosphodiesterase 4B (Homo sapiens) (Q07343 whole entry, looked up): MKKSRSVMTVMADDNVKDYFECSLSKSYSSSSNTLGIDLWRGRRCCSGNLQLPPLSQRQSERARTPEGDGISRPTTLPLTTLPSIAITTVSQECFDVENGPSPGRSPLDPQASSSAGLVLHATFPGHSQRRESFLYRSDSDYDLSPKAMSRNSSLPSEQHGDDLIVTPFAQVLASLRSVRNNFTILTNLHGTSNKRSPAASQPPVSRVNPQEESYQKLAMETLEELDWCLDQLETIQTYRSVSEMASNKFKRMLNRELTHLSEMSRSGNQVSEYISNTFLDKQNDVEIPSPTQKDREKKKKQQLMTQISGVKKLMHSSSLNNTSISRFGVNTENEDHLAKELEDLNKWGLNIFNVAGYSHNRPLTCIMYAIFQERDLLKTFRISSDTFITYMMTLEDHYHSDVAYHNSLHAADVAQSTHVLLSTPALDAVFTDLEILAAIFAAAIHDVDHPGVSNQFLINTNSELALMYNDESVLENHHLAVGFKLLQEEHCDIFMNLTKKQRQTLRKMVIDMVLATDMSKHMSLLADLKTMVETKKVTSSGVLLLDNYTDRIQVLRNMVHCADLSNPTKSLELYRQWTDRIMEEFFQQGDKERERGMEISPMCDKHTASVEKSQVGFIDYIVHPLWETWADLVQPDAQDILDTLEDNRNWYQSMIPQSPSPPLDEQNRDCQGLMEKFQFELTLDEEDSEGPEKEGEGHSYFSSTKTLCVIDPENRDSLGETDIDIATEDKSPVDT
Chain of Cytochrome P450 1A2 (Homo sapiens) (P05177 whole entry, looked up): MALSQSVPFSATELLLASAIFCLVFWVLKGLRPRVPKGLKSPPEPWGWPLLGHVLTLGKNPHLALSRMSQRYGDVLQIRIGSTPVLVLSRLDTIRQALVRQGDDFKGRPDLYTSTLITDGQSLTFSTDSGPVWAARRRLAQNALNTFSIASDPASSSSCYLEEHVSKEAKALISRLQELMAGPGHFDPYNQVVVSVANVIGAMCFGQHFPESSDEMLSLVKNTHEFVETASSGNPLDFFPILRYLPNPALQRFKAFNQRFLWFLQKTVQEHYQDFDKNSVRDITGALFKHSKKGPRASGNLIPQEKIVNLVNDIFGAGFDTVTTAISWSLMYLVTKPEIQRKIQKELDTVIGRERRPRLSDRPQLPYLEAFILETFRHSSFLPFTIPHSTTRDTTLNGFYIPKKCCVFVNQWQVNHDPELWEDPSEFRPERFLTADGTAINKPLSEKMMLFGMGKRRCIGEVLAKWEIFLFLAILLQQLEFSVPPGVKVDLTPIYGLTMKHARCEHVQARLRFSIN
Chain of Cytochrome P450 2D6 (Homo sapiens) (P10635 whole entry, looked up): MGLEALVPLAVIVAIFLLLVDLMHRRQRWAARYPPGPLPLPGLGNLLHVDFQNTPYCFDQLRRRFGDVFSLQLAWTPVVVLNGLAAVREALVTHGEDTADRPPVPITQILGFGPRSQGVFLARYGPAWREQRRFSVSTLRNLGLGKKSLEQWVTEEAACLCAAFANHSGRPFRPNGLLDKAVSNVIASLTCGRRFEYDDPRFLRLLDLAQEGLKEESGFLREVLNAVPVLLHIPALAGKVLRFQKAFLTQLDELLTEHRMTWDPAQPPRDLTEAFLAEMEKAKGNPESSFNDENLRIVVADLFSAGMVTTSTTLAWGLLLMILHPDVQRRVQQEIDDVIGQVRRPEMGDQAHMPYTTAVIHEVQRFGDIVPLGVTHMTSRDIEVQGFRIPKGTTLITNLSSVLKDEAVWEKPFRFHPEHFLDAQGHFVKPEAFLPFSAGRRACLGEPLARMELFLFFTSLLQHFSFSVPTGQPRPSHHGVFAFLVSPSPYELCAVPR
Chain of Cytochrome P450 3A4 (Homo sapiens) (P08684 whole entry, looked up): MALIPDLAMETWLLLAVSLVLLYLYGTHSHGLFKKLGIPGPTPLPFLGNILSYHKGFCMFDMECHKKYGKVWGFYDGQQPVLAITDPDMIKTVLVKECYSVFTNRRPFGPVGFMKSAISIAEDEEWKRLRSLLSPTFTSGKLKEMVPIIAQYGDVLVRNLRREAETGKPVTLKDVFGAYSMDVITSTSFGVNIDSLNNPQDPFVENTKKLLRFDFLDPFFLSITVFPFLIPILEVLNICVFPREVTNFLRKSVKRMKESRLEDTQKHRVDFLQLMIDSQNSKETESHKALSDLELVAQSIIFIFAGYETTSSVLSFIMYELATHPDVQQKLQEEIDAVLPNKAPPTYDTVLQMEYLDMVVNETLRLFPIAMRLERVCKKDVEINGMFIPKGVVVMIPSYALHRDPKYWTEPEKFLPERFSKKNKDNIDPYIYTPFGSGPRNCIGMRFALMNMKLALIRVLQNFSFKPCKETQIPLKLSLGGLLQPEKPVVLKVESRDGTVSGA
Chain of Glucocorticoid receptor (Homo sapiens) (P04150 whole entry, looked up): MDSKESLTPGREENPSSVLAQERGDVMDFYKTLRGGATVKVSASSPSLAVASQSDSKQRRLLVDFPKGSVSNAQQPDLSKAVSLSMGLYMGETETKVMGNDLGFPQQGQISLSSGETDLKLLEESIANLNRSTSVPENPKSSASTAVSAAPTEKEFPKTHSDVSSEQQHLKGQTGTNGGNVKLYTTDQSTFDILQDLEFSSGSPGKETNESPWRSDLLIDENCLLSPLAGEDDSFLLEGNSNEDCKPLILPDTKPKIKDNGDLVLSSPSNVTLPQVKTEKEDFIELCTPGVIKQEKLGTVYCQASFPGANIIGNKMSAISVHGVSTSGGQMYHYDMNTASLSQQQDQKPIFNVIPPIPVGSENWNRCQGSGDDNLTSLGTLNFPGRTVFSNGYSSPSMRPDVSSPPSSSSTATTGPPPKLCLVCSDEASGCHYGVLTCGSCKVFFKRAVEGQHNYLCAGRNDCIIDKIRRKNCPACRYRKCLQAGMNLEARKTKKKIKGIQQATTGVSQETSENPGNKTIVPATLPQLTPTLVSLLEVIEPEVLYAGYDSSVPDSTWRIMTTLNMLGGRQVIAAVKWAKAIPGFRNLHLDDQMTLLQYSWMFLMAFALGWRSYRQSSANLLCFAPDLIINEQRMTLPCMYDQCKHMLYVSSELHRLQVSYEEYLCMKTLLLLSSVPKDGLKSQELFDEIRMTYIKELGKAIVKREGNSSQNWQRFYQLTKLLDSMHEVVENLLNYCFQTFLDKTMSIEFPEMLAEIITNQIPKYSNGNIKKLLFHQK
Chain of Lysosomal acid glucosylceramidase (Homo sapiens) (P04062 whole entry, looked up): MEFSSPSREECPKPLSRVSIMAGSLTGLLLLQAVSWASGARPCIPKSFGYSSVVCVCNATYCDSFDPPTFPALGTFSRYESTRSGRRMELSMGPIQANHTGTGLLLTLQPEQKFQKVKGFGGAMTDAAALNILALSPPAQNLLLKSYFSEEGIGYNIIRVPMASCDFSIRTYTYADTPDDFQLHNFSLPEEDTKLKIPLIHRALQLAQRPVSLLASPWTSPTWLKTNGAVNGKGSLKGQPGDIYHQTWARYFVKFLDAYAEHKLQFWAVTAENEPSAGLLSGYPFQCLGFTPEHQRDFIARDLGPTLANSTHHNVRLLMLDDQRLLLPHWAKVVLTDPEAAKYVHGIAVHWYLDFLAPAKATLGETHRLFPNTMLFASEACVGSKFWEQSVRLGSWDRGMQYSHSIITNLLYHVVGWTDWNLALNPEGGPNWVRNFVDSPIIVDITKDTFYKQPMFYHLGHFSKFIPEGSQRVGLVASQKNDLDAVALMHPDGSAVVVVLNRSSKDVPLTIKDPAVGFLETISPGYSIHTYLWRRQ
Chain of Cytochrome P450 2C9 (Homo sapiens) (P11712 whole entry, looked up): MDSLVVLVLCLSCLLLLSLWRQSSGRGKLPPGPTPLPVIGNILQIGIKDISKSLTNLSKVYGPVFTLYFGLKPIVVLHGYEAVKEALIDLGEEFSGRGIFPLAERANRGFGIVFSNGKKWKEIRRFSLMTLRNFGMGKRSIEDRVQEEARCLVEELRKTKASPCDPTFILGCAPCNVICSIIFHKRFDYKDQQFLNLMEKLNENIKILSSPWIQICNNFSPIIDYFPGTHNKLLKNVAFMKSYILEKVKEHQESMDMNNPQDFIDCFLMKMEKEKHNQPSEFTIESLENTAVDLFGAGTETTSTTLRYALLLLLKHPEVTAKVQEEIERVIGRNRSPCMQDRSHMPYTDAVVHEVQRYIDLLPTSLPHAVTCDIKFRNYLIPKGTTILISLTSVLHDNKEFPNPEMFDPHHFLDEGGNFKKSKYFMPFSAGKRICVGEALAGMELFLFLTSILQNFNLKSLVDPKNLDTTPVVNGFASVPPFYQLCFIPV

For `O=[N+]([O-])c1cccc(/C=N\Nc2ccc3ccccc3n2)c1O`, the Potency in [1] is > 11.4 µM; in [3], 0.794 µM (active); in test [4], > 46 µM; in test [5], > 9.22 µM; in [9] it was 3.16 µM (active). In addition, in [2], the activity change, negative = inhibition was -13.9%. In addition, the Potency result in [6], in [7] and in test [8] was “inactive” each time.
Turning to `c1ccc(SCCc2ccncc2)cc1`, the Potency in test [1] was > 11.4 µM; in [3], 0.2 µM (active); in test [4], > 46 µM; in test [5] it was > 9.22 µM; in [11], 1.26 µM (active); in [12], 2.51 µM (active). In addition, the Potency in test [9] is 1.26 µM (active); in [13], 0.794 µM (active). Further, the activity change, negative = inhibition in test [2] is 9.37%. Also, the activity, negative = inhibition in test [10] was -2.72%. For the same compound, the Potency result in test [7] and in test [8] was “inactive” each time.
Take `CC1(C)N=C(N)N=C(N)N1c1cccc(CSc2ccccc2)c1`: the Potency in test [1] is > 11.4 µM; in test [4], > 46 µM; in test [5] it was > 9.22 µM; in test [9], 0.251 µM (active). In addition, the activity change, negative = inhibition in test [2] was -4.06%; in test [3], -17.2% [at 2.29 µM]. In addition, the Potency entry in [6] and in [7] was “inactive” in each case.
Consider `CSc1ncnc2c1ncn2CC(=O)[C@H]1CC[C@H]2[C@H]3CCC4=CC(=O)CC[C@@]4(C)[C@@H]3CC[C@@]12C`, for which the Potency is > 11.4 µM in [1], 3.98 µM (active) in test [3], > 46 µM in [4] and > 9.22 µM in [5]. The activity change, negative = inhibition in test [2] was -21.5%; in test [12] it was -20.1% [at 11.4 µM]. Besides, the Potency result in test [6], in test [7], in test [9] and in test [13] was “inactive” each time.
`O=C(O)[C@@H]1[C@H](C(=O)O)[C@H]2C(=O)C=C[C@H]1N2Cc1ccccc1`: the results for the Potency in [1], in test [4] and in test [5] were > 11.4 µM, > 46 µM and > 9.22 µM, respectively. In addition, the figures for the activity change, negative = inhibition in test [2] and in [3] were -5.73% and -3.9% [at 2.29 µM], respectively. For the same compound, the Potency result in [6] and in test [7] was “inactive” throughout.
Consider `CC(=O)O[C@H]1CC[C@@]2(C)C(=CC[C@@H]3[C@H]4CC[C@@H]([C@H](C)C(=O)O)[C@]4(C)CC[C@H]32)C1`, for which the Potency in test [1] was > 11.4 µM; in test [3] it was 3.16 µM (active); in test [4], > 46 µM; in test [5] it was > 9.22 µM. The activity change, negative = inhibition in test [2] was -2.09%. For the same compound, in [10], the activity, negative = inhibition is 9.87%. Moreover, the Potency result in test [6] and in test [7] was “inactive” each time.
Turning to `N#Cc1ccc(CN2CC3(CCN(C(=O)c4cc(C(F)(F)F)cc(C(F)(F)F)c4)CC3)C2)cc1`, the Potency is > 11.4 µM in [1] and > 46 µM in test [5]. Besides, the activity change, negative = inhibition in test [2] was -21.3%. Moreover, the Potency entry in test [3], in test [6] and in test [7] was “inactive” in each case. For the same compound, the activity, negative = inhibition in test [10] is 7.48%.
On to `O=C(O)c1ccccc1N[C@H](c1ccccc1)c1ccc2cccnc2c1O`, for which the Potency is > 11.4 µM in [1]; 1.58 µM (active) in [3]; > 46 µM in [4]; > 9.22 µM in test [5]; 3.98 µM (active) in [13]. For the same compound, the activity change, negative = inhibition in test [2] is 0.796%. Further, in test [10], the activity, negative = inhibition was -21.5%. Also, the Potency entry in [6] and in test [7] was “inactive” each time.

These data come from PubChem BioAssay (NCATS).
